Test [1] is described as follows: antimalarial activity against Dd2 strain (AID 2302;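 active = growth inhibition above 50% at the single 2 µM test dose, taken to imply half-maximal potency below 2 µM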;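 also: 0% = DMSO untreated growth and 100% = chloroquine plus artemisinin killed control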). The conditions noted are these: P. falciparum Dd2 in RBCs, LDH growth readout, 72 h; at 2 µM; active compounds read high.
A short description of test [2]: HepG2 cytotoxicity, primary screen, cytotoxicity control for P. falciparum antimalarial project, cell-based, ATP luminescence (AID 2303;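 active = inhibition above 50%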;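 also: 0% = DMSO wells and 100% = digitonin-killed cells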). Particulars: HepG2 viability, 24-48 h, at 10 µM, active compounds read high.
Test [3] deals with L-lactate dehydrogenase (Plasmodium falciparum (isolate CDC / Honduras)) (UniProt Q27743). Description: PfLDH activity inhibition – cell lysate, 3D7 strain, counter-screen for P. falciparum growth inhibition project (AID 2304).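 Also: 0% = vehicle and 100% = reference inhibitor.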 Particulars: P. falciparum 3D7 crude extract, LDH APAD/NBT absorbance; at 2 µM; active compounds read high. For orientation: Counterscreens check selectivity or assay interference.

Test [4] can be described thus: inhibition of 3D7 malaria parasite growth – strain 3D7 (AID 2306).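 Also: 0% = DMSO wells and 100% = chloroquine plus artemisinin control wells.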 Particulars: P. falciparum 3D7 erythrocytic growth, LDH absorbance, 72 h; at 2 µM; active compounds read high.
Test [5] deals with Calcium-dependent protein kinase 1 (Plasmodium falciparum (isolate 3D7)) (UniProt P62344). The experiment in a line: PfCDPK1 kinase inhibitors, biochemical, TCAMS library (AID 1159585; cut-off not given, nearly all actives have IC50 up to about 0.98 µM;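 also: inhibitors leave more ATP so luminescence rises with inhibition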). Particulars: recombinant PfCDPK1, Kinase-Glo ATP depletion luminescence.
The target in test [6] is Plasmodium falciparum protein kinase 6 (PK6, PF3D7_1337100) (UniProt Q8IDW1). The experiment in a line: PfPK6 kinase inhibitors, biochemical, TCAMS library (AID 1159586). The conditions noted are these: recombinant PfPK6, Kinase-Glo ATP depletion luminescence. For orientation: In Kinase-Glo more light means more ATP remaining.
Test [7] deals with Protein kinase 7 (PK7), Plasmodium falciparum 3D7 (PF3D7_0213400) (UniProt Q7YTF7). The experiment in a line: inhibition of Plasmodium PK7 catalytic activity – biochemical, TCAMS antimalarial set, Kinase-Glo luminescence (AID 1159587). The conditions noted are these: recombinant PfPK7, Kinase-Glo ATP depletion luminescence.
Test [8] addresses Calcium-dependent protein kinase 4 (Plasmodium falciparum (isolate 3D7)) (UniProt Q8IBS5). The experiment in a line: PfCDPK4 kinase inhibitors, biochemical, TCAMS library (AID 1159588; cut-off not given, nearly all actives have IC50 up to about 0.91 µM). The conditions noted are these: recombinant PfCDPK4, Kinase-Glo ATP depletion luminescence.

Molecules are shown by their SMILES. Unmarked numbers belong to inactive results. For some of these results: Potency and affinity values are given separately. Calls of active or inactive are those of the source. Unless noted, no rule for the calls is given here.

Sequence of Protein kinase 7 (PK7), Plasmodium falciparum 3D7 (PF3D7_0213400) (Q7YTF7 1-343): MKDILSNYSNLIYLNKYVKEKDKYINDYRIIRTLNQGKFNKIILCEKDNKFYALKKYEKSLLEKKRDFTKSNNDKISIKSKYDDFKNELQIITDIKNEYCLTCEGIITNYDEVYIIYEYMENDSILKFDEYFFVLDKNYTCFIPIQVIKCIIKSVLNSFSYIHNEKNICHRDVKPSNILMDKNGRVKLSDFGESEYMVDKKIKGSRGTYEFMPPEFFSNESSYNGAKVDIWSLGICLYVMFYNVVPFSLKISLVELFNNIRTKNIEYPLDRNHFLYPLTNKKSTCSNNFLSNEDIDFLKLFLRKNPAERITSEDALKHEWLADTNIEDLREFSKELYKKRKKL
Sequence of L-lactate dehydrogenase (Plasmodium falciparum (isolate CDC / Honduras)) (Q27743 whole entry, looked up): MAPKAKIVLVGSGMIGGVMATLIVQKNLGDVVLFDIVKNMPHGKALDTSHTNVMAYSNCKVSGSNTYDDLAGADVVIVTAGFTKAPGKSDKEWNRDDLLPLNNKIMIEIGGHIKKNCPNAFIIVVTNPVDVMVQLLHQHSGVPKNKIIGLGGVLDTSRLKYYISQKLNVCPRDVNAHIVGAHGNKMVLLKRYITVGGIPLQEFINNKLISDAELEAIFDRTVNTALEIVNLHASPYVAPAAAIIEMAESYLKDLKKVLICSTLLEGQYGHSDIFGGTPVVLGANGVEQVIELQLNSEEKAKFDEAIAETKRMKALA
Sequence of Plasmodium falciparum protein kinase 6 (PK6, PF3D7_1337100) (Q8IDW1 1-305): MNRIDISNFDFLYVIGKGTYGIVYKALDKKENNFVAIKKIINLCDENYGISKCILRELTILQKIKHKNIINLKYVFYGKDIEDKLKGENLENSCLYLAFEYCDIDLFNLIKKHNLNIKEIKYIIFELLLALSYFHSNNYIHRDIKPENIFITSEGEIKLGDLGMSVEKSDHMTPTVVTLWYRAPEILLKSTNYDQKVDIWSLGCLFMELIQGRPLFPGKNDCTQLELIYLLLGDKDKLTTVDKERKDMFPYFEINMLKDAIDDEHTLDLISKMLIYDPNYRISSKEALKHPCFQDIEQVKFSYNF
Sequence of Calcium-dependent protein kinase 4 (Plasmodium falciparum (isolate 3D7)) (Q8IBS5 whole entry, looked up): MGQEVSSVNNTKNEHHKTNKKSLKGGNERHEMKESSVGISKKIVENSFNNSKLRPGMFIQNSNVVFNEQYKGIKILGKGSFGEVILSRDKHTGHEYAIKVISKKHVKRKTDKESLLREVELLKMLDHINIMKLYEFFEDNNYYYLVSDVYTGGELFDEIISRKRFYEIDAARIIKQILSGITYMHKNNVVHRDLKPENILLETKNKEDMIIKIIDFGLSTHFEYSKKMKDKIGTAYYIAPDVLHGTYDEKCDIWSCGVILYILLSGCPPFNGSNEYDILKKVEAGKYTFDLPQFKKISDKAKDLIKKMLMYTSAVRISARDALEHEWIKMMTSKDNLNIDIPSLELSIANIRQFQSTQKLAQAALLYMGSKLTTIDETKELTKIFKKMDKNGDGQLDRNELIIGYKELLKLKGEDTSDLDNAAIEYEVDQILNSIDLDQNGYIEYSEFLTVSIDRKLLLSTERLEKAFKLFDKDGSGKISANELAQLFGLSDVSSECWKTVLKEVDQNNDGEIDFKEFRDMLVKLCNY
Sequence of Calcium-dependent protein kinase 1 (Plasmodium falciparum (isolate 3D7)) (P62344 whole entry, looked up): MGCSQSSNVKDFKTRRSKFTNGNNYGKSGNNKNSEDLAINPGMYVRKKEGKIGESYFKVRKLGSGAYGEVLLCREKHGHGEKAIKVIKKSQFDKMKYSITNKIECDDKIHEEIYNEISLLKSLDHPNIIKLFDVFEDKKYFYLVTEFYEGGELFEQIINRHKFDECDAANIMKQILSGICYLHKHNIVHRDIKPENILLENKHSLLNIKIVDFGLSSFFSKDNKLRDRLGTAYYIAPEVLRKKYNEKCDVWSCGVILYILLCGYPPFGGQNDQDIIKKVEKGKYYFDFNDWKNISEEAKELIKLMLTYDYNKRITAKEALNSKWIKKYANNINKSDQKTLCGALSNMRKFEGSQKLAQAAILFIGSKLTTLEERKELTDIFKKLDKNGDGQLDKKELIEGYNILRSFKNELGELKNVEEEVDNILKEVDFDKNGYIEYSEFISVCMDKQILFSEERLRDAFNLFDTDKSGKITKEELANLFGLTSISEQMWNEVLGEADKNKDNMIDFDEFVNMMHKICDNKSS

For the molecule `O=C(c1cc(-c2ccco2)[nH]n1)N1CCN(S(=O)(=O)c2ccc(Cl)cc2)CC1`, the growth inhibition is 95% (active) in test [1] and 96% (active) in test [4]. Further, the inhibition in test [2] was -5%; in test [3], 2%. For the same molecule, the outcome in test [5], in test [6], in test [7] and in test [8] was inactive.

Take `COc1ccc(Cl)cc1NC(=O)CN(C)C(=O)c1cnn(-c2ccccc2)n1`: the growth inhibition in test [1] was 99% (active); in test [4], 102% (active). The inhibition was -6% in test [2] and -2% in test [3]. The result in test [5], in test [6], in test [7] and in test [8] was inactive.

On to `CC(C)COc1ccc(Cl)cc1Cc1ccc(-c2nc3ccc(CCN4CCCC4)cc3[nH]2)o1`, for which the growth inhibition in test [1] is 94% (active); in test [4], 100% (active). In addition, the figures for the inhibition in test [2] and in test [3] were 34% and 1%, respectively. The outcome in test [5], in test [6], in test [7] and in test [8] was inactive.

For `Cc1nc(C)c(CC(=O)Nc2ccc(-c3ccc(-c4nc5ccc(C(F)(F)F)cc5[nH]4)s3)cc2)s1`, the growth inhibition in test [1] was 29%; in test [4], 90% (active). Also, the inhibition was 57% (active) in test [2] and -8% in test [3]. For the same molecule, the outcome in test [5], in test [6], in test [7] and in test [8] was inactive.

For `COc1cccc(C(=O)Nc2ccc(-c3nc4ccccc4[nH]3)cc2)c1`, the growth inhibition in test [1] is 19%; in test [4], 95% (active). Further, the inhibition in test [2] is 28%; in test [3], -3%. Moreover, the result in test [5], in test [6], in test [7] and in test [8] was inactive.

For `COc1ccc(C(C)Nc2nc(N)c3cc(OC)c(OC)cc3n2)cc1` (stereo not given), the growth inhibition was 28% in test [1] and 101% (active) in test [4]. Moreover, the figures for the inhibition in test [2] and in test [3] were 23% and -2%, respectively. For the same molecule, the outcome in test [5], in test [6], in test [7] and in test [8] was inactive.

On to `CCCC(C)Nc1nc(C)cc(N[C@@H](CC(C)C)C(=O)NCCc2ccccc2)n1` (stereo not given in full), for which the growth inhibition in test [1] is 51% (active); in test [4], 96% (active). Further, the inhibition was 9% in test [2] and -2% in test [3]. Besides, the result in test [5], in test [6], in test [7] and in test [8] was inactive.

`Cc1cc(O)c(CN(C)Cc2ccc3c(c2)OCO3)cc1C(C)C`: the growth inhibition was 74% (active) in test [1] and 98% (active) in test [4]. Also, the inhibition in test [2] was 9%; in test [3], 0%. Moreover, the outcome in test [5], in test [6], in test [7] and in test [8] was inactive.

Consider `CCOc1ccccc1CNc1nccc(NCc2ccccc2OC)n1`, for which the growth inhibition in test [1] is 66% (active); in test [4], 87% (active). Also, the inhibition is 50% (active) in test [2] and -2% in test [3]. The result in test [5], in test [6], in test [7] and in test [8] was inactive.

For the molecule `C=C[C@H]1CN(CCCCCCC)CC[C@H]1C[C@@H](Cc1ccnc2ccc(OC)cc12)OC(=O)[C@](OC)(c1ccccc1)C(F)(F)F`, the growth inhibition in test [1] and in test [4] was 96% (active) throughout. For the same molecule, the inhibition was 12% in test [2] and 7% in test [3]. The result in test [5], in test [6], in test [7] and in test [8] was inactive.

As to `COc1cc2nc(N3CCC(CNC(=O)c4ccc(-c5ccc(C(=O)N(C)C)cc5O)cc4)CC3)nc(N)c2cc1OC`, the growth inhibition was 90% (active) in test [1] and 101% (active) in test [4]. Moreover, the values for the inhibition in test [2] and in test [3] were 2% and 3%, respectively. Besides, the result in test [5], in test [6], in test [7] and in test [8] was inactive.

On to `COc1ccc2nc3cc(Cl)ccc3c(NCCO)c2c1`, for which the values for the growth inhibition in test [1] and in test [4] were 93% (active) and 101% (active), respectively. Also, the results for the inhibition in test [2] and in test [3] were 12% and 9%, respectively. In addition, the outcome in test [5], in test [6], in test [7] and in test [8] was inactive.

In the case of `CN=C(NC)c1cccc(NC(=O)C=Cc2ccc(C=CC(=O)Nc3cccc(C(=NC)NC)c3)cc2)c1`, the growth inhibition in test [1] was 99% (active); in test [4] it was 98% (active). Further, the figures for the inhibition in test [2] and in test [3] were 21% and 2%, respectively. The outcome in test [5], in test [6], in test [7] and in test [8] was inactive.

For `Cc1cnc(Nc2ccccc2)nc1NCCC(=O)Nc1ccccc1`, the growth inhibition was 7% in test [1] and 89% (active) in test [4]. For the same molecule, the results for the inhibition in test [2] and in test [3] were 10% and 3%, respectively. The result in test [5], in test [6], in test [7] and in test [8] was inactive.

Consider `CC(C)CCn1c(Sc2ccc([N+](=O)[O-])cc2C(F)(F)F)nnc1-c1ccccc1Cl`, for which the figures for the growth inhibition in test [1] and in test [4] were 43% and 99% (active), respectively. Moreover, the results for the inhibition in test [2] and in test [3] were -5% and 6%, respectively. For the same molecule, the outcome in test [5], in test [6], in test [7] and in test [8] was inactive.

Regarding `O=C(Nc1ccc(C(=O)Nc2ccc(C3=NCCN3)cc2)cc1)Nc1ccc(C2=NCCN2)cc1`, the growth inhibition in test [1] is 95% (active); in test [4], 94% (active). The inhibition in test [2] was -8%; in test [3] it was -7%. In addition, the result in test [5], in test [6], in test [7] and in test [8] was inactive.

With `O=C(NCCCN1CCC(N2CCCCC2)CC1)c1ccc(N2CCOc3ccccc32)s1`, the results for the growth inhibition in test [1] and in test [4] were 12% and 101% (active), respectively. Moreover, the inhibition in test [2] was 37%; in test [3], 4%. The result in test [5], in test [6], in test [7] and in test [8] was inactive.

With `Cc1[nH]c(-c2ccc(F)cc2)cc1C(=O)NC1CCN(Cc2ccccc2)CC1`, the growth inhibition in test [1] was 9%; in test [4] it was 84% (active). Besides, the inhibition in test [2] was 6%; in test [3] it was -2%. Also, the outcome in test [5], in test [6], in test [7] and in test [8] was inactive.

As to `Cc1cc(C(=O)Nc2ccc3c(c2)CCN3C2CCN(Cc3ccc(O)cc3)C2)no1` (stereo not given), the growth inhibition in test [1] is 86% (active); in test [4] it was 95% (active). Besides, the inhibition is 3% in test [2] and -1% in test [3]. The outcome in test [5], in test [6], in test [7] and in test [8] was inactive.

On to `CCc1ccc(N2C(N)=NC(N)=NC2(C)C)cc1`, for which the results for the growth inhibition in test [1] and in test [4] were -1% and 94% (active), respectively. Moreover, the values for the inhibition in test [2] and in test [3] were 51% (active) and -2%, respectively. Besides, the outcome in test [5], in test [6], in test [7] and in test [8] was inactive.

Usually inhibition stands for the change of the read-out against control, counted positive when it falls.

For the origin of these results see PubChem BioAssay.
